Measurements taken from PubChem BioAssay AID1347073 (National Center for Advancing Translational Sciences (NCATS), 2019).
In all, about 45,000 compounds went through this assay and about 200 (0.44%) were called active. Entries that show only a call come without a potency. Not shown: some 7% with an inconclusive outcome. The sample holds actives, similar compounds and a random draw of the others, so the mix is not that of the screen. Calls come from the whole dose curve; as a rule, active = well fitted activation curve with a large enough effect; inconclusive = small, poorly fitted or top-dose-only effect; inactive = no such curve, though single readings can be large or run the other way.

Test: qHTS of TDP-43 Inhibitors: NCGC Sytravon Library Screen; note: nearly all actives have a fitted effect of over 55% in size
Settings: yeast TDP-43 toxicity rescue, BacTiter-Glo growth, 24 h; series mostly up to 46.1 µM
Source text: The goal of this project is to identify new chemical probes capable of reversing the toxicity associated with TDP-43 which is associated with frontotemporal lobar degeneration and amyotrophic lateral sclerosis. These compounds will provide a complementary approach to deciphering the tangled mechanisms of toxicity and protection that we have uncovered through genome-wide genetic screens and are beginning to uncover in a large-scale proteomics analysis with mass spectroscopy. To this end, a miniaturized assay was developed to be screened against the Molecular Libraries Small Molecule Repository (MLSMR) to discover TDP-43 inhibitors. Please note that in the set-up this yeast-based assay compounds that inhibit as TDP-43, have a read-out as activators. NIH Chemical Genomics Center [NCGC] NIH Molecular Libraries Probe Centers Network [MLPCN] Assay Submitter (PI): Susan Lindquist, Whitehead Institute/MIT MLPCN Grant: R21 NS060957
Dispense 2.5 microL yeast galactose medium per 1536-well plate, pin compound, dispense 2.5 microL TDP-43 expressing yeast in galactose medium at OD600=0.02 (pregrown in raffinose medium to mid-log phase) per well, incubate for 24 hr at 30 deg C, and cell growth will be measured using 5 microL of Bactiter/Glo reagent to entire plate and read using Luminescence Protocol in ViewLux.
Potency is the fitted concentration of half-maximal effect.

Row | SMILES | Potency
1 | COCCCNC(=S)N1CCCC(c2nc3cc(C)c(C)cc3[nH]2)C1 (stereo not drawn) | inactive
2 | Cc1ccc(N2CCN(C(=O)c3cccs3)CC2)c(C)c1 | inactive
3 | CC(C)(C)c1nnc2sc(SCC(O)=C(C#N)c3nc4ccccc4[nH]3)nn2c1=O | inactive
4 | Cc1ccc(/C=N/NC(=O)CN2CCN(Cc3ccccc3)CC2)s1 | inactive
5 | O=C(NC1CC1)C(Cc1ccccc1)NS(=O)(=O)c1ccccc1F (stereo not drawn) | inactive
6 | O=C1NC(c2ccc(-c3ccccc3[N+](=O)[O-])o2)C(C(=O)c2ccc(Cl)cc2)C(O)(C(F)(F)F)N1 (stereo not drawn) | inactive
7 | COCCCNC(=O)c1ccc(-c2c(C)noc2C)c2ccoc12 | inactive
8 | COc1ccc(CNC(=O)CN2C(=O)c3ccccc3S2(=O)=O)cc1 | inactive
9 | Cc1cccc(NC(=O)c2nc(S(=O)(=O)Cc3ccccc3)ncc2Cl)c1 | 12.6 µM (active)
10 | O=C(O)C(F)(F)C(NCc1ccccc1)c1ccccc1 (stereo not drawn) | inactive
11 | CC1(C(=O)NCc2ccc3c(c2)OCO3)CCN1C(=O)Cc1cccc2ccccc12 (stereo not drawn) | inactive
12 | COc1ccc(OCC(=O)NNC(=O)c2cccc(C)c2)cc1 | inactive
13 | CCn1cc(C(=O)NCC(=O)NC(C)(C)CO)c(=O)c2cc3c(cc21)OCO3 | inactive
14 | COc1ccc(-c2[nH]ncc2CN(C)Cc2cc(C)[nH]n2)c(F)c1 | inactive
15 | CN(C)C(CNC(=O)c1cccc(C#N)c1)c1ccco1 (stereo not drawn) | inactive
16 | Cc1nn(-c2ccccc2)c2c1C(c1cccc([N+](=O)[O-])c1)N(c1ccccc1)C(=O)N2 (stereo not drawn) | inactive
17 | Cc1nc2c(OCc3cccc(Cl)c3)cccn2c1N(C)CC1CC1 | inactive
18 | Cc1noc(C)c1-c1ccc(C(=O)NCc2ccncc2)c2occc12 | inactive
19 | CC(OC(=O)c1ccc(Cl)cc1O)C(=O)NCCC1=CCCCC1 (stereo not drawn) | inactive
20 | CC(=O)Oc1ccc2c(=O)oc(-c3ccc([N+](=O)[O-])cc3)nc2c1 | inactive
21 | COc1ccc(C(=O)Nc2ccc(N3CCC(C)CC3)cc2)cc1Br | inactive
22 | COc1ccc(-c2ccc(C(=O)NC(C)C)c3occc23)c(C)c1 | 15.8 µM (active)
23 | CC(=O)C1=C(C)NC2=C(C(=O)CC(C)(C)C2)C1C (stereo not drawn) | inactive

Row | SMILES | Potency
24 | CCCCN(CC)CCCNC(=O)c1ccc(CSc2nc3ccncc3[nH]2)cc1 | inactive
25 | Cc1cc(C)cc(NC(=O)CSc2ccccc2)c1 | inactive
26 | COc1ccc(NC(=O)C2COc3ccccc3O2)cc1 (stereo not drawn) | inactive
27 | Cc1ccc(-c2noc(CNC(=O)c3ccoc3C)n2)cc1 | inactive
28 | Cc1ccc(OCc2n[nH]c(=S)n2-c2ccc(C)cc2)cc1 | inactive
29 | Cc1cccc(C(=O)NCC(=O)OCC(=O)N2CC3(C)CC2CC(C)(C)C3)c1 (stereo not drawn) | inactive
30 | CC(C(=O)O)n1cnc2sc3c(c2c1=O)CCCC3 (stereo not drawn) | inactive
31 | O=C(Nc1ccc(F)cc1)N1CCN(c2ccc(F)cc2)CC1 | inactive
32 | Cc1cc(C)cc(N(CC(=O)NCCSCc2ccco2)S(C)(=O)=O)c1 | inactive
33 | CC(CN1CCC(n2nccc2NC(=O)C2CCCC2)CC1)c1ccccc1 (stereo not drawn) | inactive
34 | CN(CC(=O)NC(=O)Nc1ccccc1F)Cc1ccccc1 | inactive
35 | COc1ccc(N2CCN(c3ccc([N+](=O)[O-])cc3Cl)CC2)cc1 | inactive
36 | NS(=O)(=O)c1cccc(NC(=O)CN2CCCc3ccccc32)c1 | inactive
37 | CC(=O)N1CCN(C(=O)C2(NC(=O)Nc3ccc(C)cc3)CCCCC2)CC1 | inactive
38 | COc1ccc2cc(S(=O)(=O)Nc3ccccn3)ccc2c1 | inactive
39 | CN(C)S(=O)(=O)N1CCN(c2ccc([N+](=O)[O-])cc2)CC1 | inactive
40 | Cc1ccc(NC(=O)CN(C)C(=O)c2ccc(Br)o2)cc1 | inactive
41 | CCN(CC)C(=O)CN(c1cccc([N+](=O)[O-])c1)S(=O)(=O)c1ccccc1 | inactive
42 | COc1cccc(CC2(CO)CCN(Cc3cnc(-c4cccc(C)c4)nc3)CC2)c1 | inactive
43 | Cc1ccc(Cl)cc1NC(=S)N(CCN(C)C)Cc1cccs1 | inactive
44 | Nn1c(SCC(=O)Nc2ccc3c(c2)CCC3)nnc1C1CC1 | inactive
45 | CC(C)=CCN1CCN(Cc2ccc(Oc3ncccn3)cc2)CC1CCO (stereo not drawn) | inactive
46 | COc1ccc(NC(=O)C2Cc3c(-c4ccc(Cl)cc4)ccnc3O2)cc1 (stereo not drawn) | 20 µM (active)

Row | SMILES | Potency
47 | CCOC(=O)C1CCN(c2ccc(C(=O)O)cc2[N+](=O)[O-])CC1 | inactive
48 | O=C(C1CCN(S(=O)(=O)c2ccc(Br)s2)CC1)N1CCN(C2CCCCC2)CC1 | inactive
49 | Cc1ccc(SCC(=O)NNC(=O)c2ccc(S(C)(=O)=O)cc2)cc1 | inactive
50 | CC(C)(C)NC(=O)C(=O)NN=C1CCCCCCC1 | inactive
51 | COc1ccc(C(C(=O)NC2CCCC2)N(CCCO)C(=O)Cn2nnc(-c3ccc(C)o3)n2)cc1 (stereo not drawn) | inactive
52 | O=C(CCc1c[nH]c2ccccc12)NCCOc1ccccc1 | inactive
53 | CC(C)c1ccc(N(C(=O)c2ccco2)C(C(=O)NC2CCCC2)c2cccnc2)cc1 (stereo not drawn) | inactive
54 | CC(Oc1ccccc1F)C(=O)NN (stereo not drawn) | inactive
55 | S=C(Nc1ccc(Br)cc1Cl)NC1CCN(Cc2ccccc2)CC1 | inactive
56 | CSc1ccc(C(=O)C2CCCN(C(=O)c3ccc(C)nc3)C2)cc1 (stereo not drawn) | inactive
57 | COc1ccc(N2CCN(C(=O)C3CCN(C(=O)c4ccccc4Cl)CC3)CC2)cc1 | inactive
58 | N#Cc1nc(Cc2cccc3ccccc23)oc1NCc1ccc2c(c1)OCO2 | 12.6 µM (active)
59 | CCc1ccc(OC2(C)CCN(CCOc3ccc(C)cc3)C2)cc1 (stereo not drawn) | inactive
60 | O=C(c1cccs1)c1cn(CCOc2ccc(Cl)cc2)c2ccccc12 | inactive
61 | O=C1c2ccccc2S(=O)(=O)N1CC(O)Cn1c2ccccc2c2ccccc21 (stereo not drawn) | 12.6 µM (active)
62 | Cn1c(NCc2cccnc2)nc2cc(-c3ccc(F)cc3)sc2c1=O | inactive
63 | O=C(CCn1c(=O)c2sccc2n(Cc2ccc(F)cc2)c1=O)NCc1ccc2c(c1)OCO2 | inactive
64 | O=C(COC(=O)c1ccncc1)Nc1ccc2c(c1)OCO2 | inactive
65 | CN(Cc1nc2ccccc2s1)C(=O)c1ccc(F)cc1 | inactive
66 | CC(C)(C)c1ccccc1NC(=O)CN1C(=O)NC2(CCCC2)C1=O | inactive
67 | CN(C)c1ccnc(Nc2ccc(F)cc2)c1C#N | inactive
68 | Oc1ccccc1C=NC1CCCCC1N=Cc1ccccc1O (stereo not drawn) | inactive
